# Results from PubChem BioAssay (NCI).
# About 79,000 compounds went through this panel and 15% of them were active in at least one assay; those are over-represented in the sample as a whole. Activity calls are given as the source filed them. No stated cut-off is given here; in the data, active means growth inhibition above about 70%; inactive means the rest.
# Test: NCI Yeast Anticancer Drug Screen. Data for the bub3 strain (AID 167)
# Settings: S. cerevisiae bub3 mutant strain, at 50.0 µM, active compounds read high
# Procedure, shortened: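 Inhibition values come from growth of compound-treated mutant yeast normalised to vehicle-treated controls.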
row,Compound,growth inhibition
1,COc1cc(C(=O)O)c(Br)c(OC)c1OC,42.9% (inactive)
2,Cc1cc2c(cc1C)OC(=O)CC2,7.45% (inactive)
3,CC(C)(C)N(Cc1ccccc1)C(=O)Nc1ccccc1,32.3% (inactive)
4,C#CCN(Cc1ccc2nc(-c3ccccc3)c(N)nc2c1)c1cc(OC)c(OC)c(OC)c1,14.7% (inactive)
5,NC(=O)O/N=C/c1ccccn1,-2.65% (inactive)
6,O.[Cl][Co]([Cl])[Cl].c1c[nH]cn1.c1c[nH]cn1,8.4% (inactive)
7,O=S(O)CCCCCSSSCCCCCS(=O)O,9.05% (inactive)
8,Nc1[nH]n(-c2ccccc2)c(=O)c1C1c2ccccc2Sc2ccccc21,15.2% (inactive)
9,CCOC(=O)c1ccc(NC(=O)Oc2cc(C)c(Cl)c(C)c2)cc1,14.9% (inactive)
10,CC(=O)Oc1ccc(C(c2ccccc2)c2ccccc2)c2ccccc12,-52.8% (inactive)
11,COc1ncnc2ncn(C)c12,6.95% (inactive)
12,CN(C)Cc1cc(C(=O)/C=C/c2ccc(Cl)cc2)cc(CN(C)C)c1O,1.2% (inactive)
13,CCN1C(=O)CC(SCCSC2CC(=O)N(CC)C2=O)C1=O (stereo not given),13.7% (inactive)
14,COc1ccc(CC(C)SC(CC(=O)O)C(=O)O)cc1 (stereo not given),7.95% (inactive)
15,CC1(C)N(/N=C/c2ccccc2)C(c2ccccc2)C(c2ccccc2)N1/N=C/c1ccccc1 (stereo not given),2.65% (inactive)
16,O=C(/C=C/c1ccc(Cl)cc1)c1cccs1,9.55% (inactive)
17,CC(=O)COc1cccc2ccccc12,-23.8% (inactive)
18,CC[N+](C)(CC)CCOC(=O)C(c1ccccc1)C(O)C1CCCCC1 (stereo not given),-0.3% (inactive)
19,N#CC(NNC(=O)Cc1ccccc1)c1ccccc1O (stereo not given),-21.7% (inactive)
20,CN(C)CCSS(=O)(=O)O,-19.1% (inactive)

row,Compound,growth inhibition
1,CCc1cc2c(Nc3ccccc3)c3c(nc2s1)CCCC3,16.4% (inactive)
2,Cc1cccc2c1C(=O)C(C1OC(=O)c3ccccc31)C2 (stereo not given),13.5% (inactive)
3,Nc1cccc2ccc(S(=O)(=O)O)cc12,-9.9% (inactive)
4,O=C1N=C2SC(=S)NC(=S)N2NC12c1ccccc1-c1ccccc12,16.4% (inactive)
5,N#CC(=C1CCCCC1)c1ccccc1,-15.9% (inactive)
6,CC(C)C(=O)C(C)(C)CCc1ccccn1,-12.2% (inactive)
7,[O-][n+]1c2ccc(Cl)cc2nc2ccc(Cl)cc21,1.45% (inactive)
8,CCN(CC)CN1C(=O)C(=O)c2ccccc21,12.8% (inactive)
9,Nc1nc(-c2ccccc2)cc(-c2cc(-c3ccccc3)nc(N)n2)n1,-5.95% (inactive)
10,O=C(O)C(O)c1c[nH]c2ccccc12 (stereo not given),-11.4% (inactive)
11,CCc1cc(O)c([N+](=O)[O-])cc1[N+](=O)[O-],-17.2% (inactive)
12,Cc1cc2c(cc1Cl)SC(N/N=C(\N)c1ccc(Cl)cc1)=NS2(=O)=O,-14.4% (inactive)
13,COc1nc2ccccc2c(=O)[nH]1,2% (inactive)
14,CCC(C)(O)C#CC(C)(O)CC (stereo not given),9.8% (inactive)
15,CN(c1ccccc1)C1C(=O)N(c2ccccc2)C1/C=C/c1ccccc1 (stereo not given),11.9% (inactive)
16,O=C(O)c1cccc([N+](=O)[O-])c1Nc1cccc(C(F)(F)F)c1,27.1% (inactive)
17,NC(=O)c1ccc[n+](CCCCCCCCCCC(=O)[O-])c1,4.75% (inactive)
18,CC(=O)O[C@@H]1[C@H]2O[C@H]2[C@H]2O[C@@]2(COC(=O)c2ccccc2)[C@H]1OC(C)=O,0.75% (inactive)
19,CC(=O)Nc1cc(Cl)c(Oc2ccccc2)cc1[N+](=O)[O-],52% (inactive)
20,O=C(NNC(=S)Nc1ccccc1)c1nsc2ccccc12,28% (inactive)

# Test: NCI Yeast Anticancer Drug Screen. Data for the mlh1 rad18 strain (AID 175)
# Settings: S. cerevisiae mlh1 rad18 strain growth inhibition; at 50.0 µM; active compounds read high
# Procedure, shortened: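 Cells of a genetically altered yeast strain, deficient in DNA damage repair, were treated with compound. Their growth was then compared with that of vehicle-treated cultures to give inhibition.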
row,Compound,growth inhibition
1,COc1cc(C(=O)O)c(Br)c(OC)c1OC,1% (inactive)
2,Cc1cc2c(cc1C)OC(=O)CC2,3.65% (inactive)
3,CC(C)(C)N(Cc1ccccc1)C(=O)Nc1ccccc1,7.4% (inactive)
4,C#CCN(Cc1ccc2nc(-c3ccccc3)c(N)nc2c1)c1cc(OC)c(OC)c(OC)c1,30.1% (inactive)
5,NC(=O)O/N=C/c1ccccn1,-6.95% (inactive)
6,O.[Cl][Co]([Cl])[Cl].c1c[nH]cn1.c1c[nH]cn1,-2.7% (inactive)
7,O=S(O)CCCCCSSSCCCCCS(=O)O,44.7% (inactive)
8,Nc1[nH]n(-c2ccccc2)c(=O)c1C1c2ccccc2Sc2ccccc21,16.2% (inactive)
9,CCOC(=O)c1ccc(NC(=O)Oc2cc(C)c(Cl)c(C)c2)cc1,-3.65% (inactive)
10,CC(=O)Oc1ccc(C(c2ccccc2)c2ccccc2)c2ccccc12,-18.9% (inactive)
11,COc1ncnc2ncn(C)c12,0.2% (inactive)
12,CN(C)Cc1cc(C(=O)/C=C/c2ccc(Cl)cc2)cc(CN(C)C)c1O,-18.1% (inactive)
13,CCN1C(=O)CC(SCCSC2CC(=O)N(CC)C2=O)C1=O (stereo not given),-2.45% (inactive)
14,COc1ccc(CC(C)SC(CC(=O)O)C(=O)O)cc1 (stereo not given),-8.2% (inactive)
15,CC1(C)N(/N=C/c2ccccc2)C(c2ccccc2)C(c2ccccc2)N1/N=C/c1ccccc1 (stereo not given),9.75% (inactive)
16,O=C(/C=C/c1ccc(Cl)cc1)c1cccs1,-7.75% (inactive)
17,CC(=O)COc1cccc2ccccc12,-2.35% (inactive)
18,CC[N+](C)(CC)CCOC(=O)C(c1ccccc1)C(O)C1CCCCC1 (stereo not given),8.75% (inactive)
19,N#CC(NNC(=O)Cc1ccccc1)c1ccccc1O (stereo not given),-12.8% (inactive)
20,CN(C)CCSS(=O)(=O)O,-14.2% (inactive)

row,Compound,growth inhibition
1,CCc1cc2c(Nc3ccccc3)c3c(nc2s1)CCCC3,-33.5% (inactive)
2,Cc1cccc2c1C(=O)C(C1OC(=O)c3ccccc31)C2 (stereo not given),-12.4% (inactive)
3,Nc1cccc2ccc(S(=O)(=O)O)cc12,8.85% (inactive)
4,O=C1N=C2SC(=S)NC(=S)N2NC12c1ccccc1-c1ccccc12,19.6% (inactive)
5,N#CC(=C1CCCCC1)c1ccccc1,-27.1% (inactive)
6,CC(C)C(=O)C(C)(C)CCc1ccccn1,-8.35% (inactive)
7,[O-][n+]1c2ccc(Cl)cc2nc2ccc(Cl)cc21,-4.6% (inactive)
8,CCN(CC)CN1C(=O)C(=O)c2ccccc21,10.3% (inactive)
9,Nc1nc(-c2ccccc2)cc(-c2cc(-c3ccccc3)nc(N)n2)n1,10.3% (inactive)
10,O=C(O)C(O)c1c[nH]c2ccccc12 (stereo not given),-29.3% (inactive)
11,CCc1cc(O)c([N+](=O)[O-])cc1[N+](=O)[O-],-7.95% (inactive)
12,Cc1cc2c(cc1Cl)SC(N/N=C(\N)c1ccc(Cl)cc1)=NS2(=O)=O,-8.1% (inactive)
13,COc1nc2ccccc2c(=O)[nH]1,6.5% (inactive)
14,CCC(C)(O)C#CC(C)(O)CC (stereo not given),-40.8% (inactive)
15,CN(c1ccccc1)C1C(=O)N(c2ccccc2)C1/C=C/c1ccccc1 (stereo not given),39.1% (inactive)
16,O=C(O)c1cccc([N+](=O)[O-])c1Nc1cccc(C(F)(F)F)c1,0.25% (inactive)
17,NC(=O)c1ccc[n+](CCCCCCCCCCC(=O)[O-])c1,1.95% (inactive)
18,CC(=O)O[C@@H]1[C@H]2O[C@H]2[C@H]2O[C@@]2(COC(=O)c2ccccc2)[C@H]1OC(C)=O,-38.5% (inactive)
19,CC(=O)Nc1cc(Cl)c(Oc2ccccc2)cc1[N+](=O)[O-],14.6% (inactive)
20,O=C(NNC(=S)Nc1ccccc1)c1nsc2ccccc12,23.4% (inactive)
